Measurements taken from PubChem BioAssay (EPA / NIEHS).
Records with an inconclusive call do not appear. Activity calls are given as the source filed them. The calls were made as follows: active = hit-call score of the fitted dose curve at least 0.9, where 1 is the maximum; inconclusive = response in the unintended direction; inactive = score below 0.9.

Tests used:
[1] = ArunA_Migration_hNC: ArunA Biomedical's Oris Neural Crest (hNC) Cell Migration Assay (AID 2283755)
In short: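 Calcein-AM fluorescence (ex494 nm/em 517 nm) in the stopper-defined detection zone quantifies migration of hNC cells after 72 h chemical exposure; 60,000 cells/well plated on Matrigel with LIF and bFGF, 16 h pre-incubation. DMSO baseline.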

[2] = ArunA_NOG_BranchPointsPerNeurite: ArunA Biomedical's Neurite Outgrowth (NOG) Assay for Branch Points Per Neurite (AID 2283759)
In short: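 Automated image analysis traced neurites (processes >10 um) from valid cell bodies after Hoechst and βIII-tubulin staining. hNN cells from H9 embryonic stem cells, 48 h exposure. Fitted bidirectionally against DMSO.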

[3] = ArunA_NOG_NeuriteLength: ArunA Biomedical's Neurite Outgrowth (NOG) Assay for Neurite Length (AID 2283757)
In short: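 Total neurite length per neuron, from traced βIII-tubulin-labelled processes longer than 10 um on viable Hoechst-gated cells, was scored as decrease from DMSO. Cells were hESC (H9)-derived neurons given 48 h chemical exposure immediately after seeding.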

[4] = ArunA_NOG_NeuritesPerNeuron: ArunA Biomedical's Neurite Outgrowth (NOG) Assay for Neurites Per Neuron (AID 2283758)
In short: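 Differentiated human H9-derived neurons exposed to chemicals for 48 h from seeding, then stained with Hoechst and βIII-tubulin/DyLight 488. Automated imaging counted neurites (processes >10 um) per valid neuron; loss of signal versus DMSO scored.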

[5] = tested on: frog Androgen Receptor (AR), gene 399456; assay: ATG_frAR_XSP1: Attagene TRANS-FACTORIAL Multi-Species (XSP1) HepG2 Assay for frog Androgen Receptor (AR) (AID 2283770)

## CC(C)(C)c1ccc(CSc2cnn(C(C)(C)C)c(=O)c2Cl)cc1
[1]
  AC50: 0.0516 µM (active)
[2]
  outcome: inactive

## N#Cc1nn(-c2c(Cl)cc(C(F)(F)F)cc2Cl)c(N)c1S(=O)C(F)(F)F (stereo not drawn)
[1]
  AC50: 30.9 µM (active)
[3]
  AC50: 31.8 µM (active)
[4]
  AC50: 32 µM (active)
[2]
  outcome: inactive

## C#CCOS(=O)OC1CCCCC1Oc1ccc(C(C)(C)C)cc1 (stereo not drawn)
[5]
  AC50: 2.11 µM (active)

## COP(=S)(OC)Oc1nc(Cl)c(Cl)cc1Cl
[5]
  AC50: 5.58 µM (active)
